Source: PubChem BioAssay AID1159580 (chemical genetic matrix, 2015)
The campaign covered roughly 5,500 compounds. About 2,000 (36%) were called active. Roughly 18% stayed inconclusive and do not appear here. Rule as the data show it: active = normalized growth mostly below about 0.91 (no sharp cut-off); inconclusive = no clear call, values can overlap the other calls; inactive = mostly above about 0.92. This is one part of the list.

Test: chemical genetic growth profiling, strain panel (AID 1159580);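 also: tested at 20 µM; growth read once vehicle control cultures reached saturation at 30 °C; 1 = growth at the plate median or of vehicle wells; lower values mean less growth of the strain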
Settings: S. cerevisiae deletion strains, growth OD

Measured: normalized growth

COc1cc(O)c2c(=O)c(O)c(-c3ccc(O)c(O)c3)oc2c1
active: locus YAL021C, strain ccr4, stronger effect = lower value 0.466 | locus YAL026C, strain drs2, stronger effect = lower value 0.678 | locus YAL030W, strain snc1, stronger effect = lower value 0.886 | locus YBL061C, strain skt5, stronger effect = lower value 0.794 | locus YBR009C, strain hhf1, stronger effect = lower value 0.773 | locus YBR023C, strain chs3, stronger effect = lower value 0.693 | locus YBR231C, strain swc5, stronger effect = lower value 0.72 | locus YBR279W, strain paf1, stronger effect = lower value 0.829 | locus YCL011C, strain gbp2, stronger effect = lower value 0.803 | locus YCL016C, strain dcc1, stronger effect = lower value 0.865 | locus YCL069W, strain vba3, stronger effect = lower value 0.846 | locus YCR088W, strain abp1, stronger effect = lower value 0.912 | locus YDR069C, strain doa4, stronger effect = lower value 0.467 | locus YDR137W, strain rgp1, stronger effect = lower value 0.659 | locus YDR297W, strain sur2, stronger effect = lower value 0.787 | locus YDR334W, strain swr1, stronger effect = lower value 0.755 | locus YDR335W, strain msn5, stronger effect = lower value 0.761 | locus YEL003W, strain gim4, stronger effect = lower value 0.795 | locus YEL037C, strain rad23, stronger effect = lower value 0.823 | locus YEL061C, strain CIN8 (second series), stronger effect = lower value 0.907 | locus YER015W, strain faa2, stronger effect = lower value 0.66 | locus YER016W, strain bim1, stronger effect = lower value 0.895 | locus YER111C, strain swi4, stronger effect = lower value 0.793 | locus YER155C, strain BEM2 (second series), stronger effect = lower value 0.789 | locus YFR010W, strain ubp6, stronger effect = lower value 0.736 | locus YGL173C, strain kem1, stronger effect = lower value 0.657 | locus YGL253W, strain hxk2, stronger effect = lower value 0.693 | locus YHR013C, strain ard1, stronger effect = lower value 0.808 | locus YHR027C, strain rpn1, stronger effect = lower value 0.549 | locus YHR129C, strain ARP1, stronger effect = lower value 0.875 | locus YHR142W, strain chs7, stronger effect = lower value 0.622 | locus YJL092W, strain hpr5, stronger effect = lower value 0.885 | locus YJL095W, strain BCK1 (second series), stronger effect = lower value 0.746 | locus YJL129C, strain trk1, stronger effect = lower value 0.867 | locus YJL164C, strain tpk1, stronger effect = lower value 0.723 | locus YJL166W, strain qcr8, stronger effect = lower value 0.819 | locus YJL187C, strain SWE1 (second series), stronger effect = lower value 0.776
inactive: locus YAL013W, strain DEP1, stronger effect = lower value 0.998 | locus YBR021W, strain FUR4, stronger effect = lower value 1.01 | locus YBR171W, strain sec66, stronger effect = lower value 0.932 | locus YBR229C, strain ROT2, stronger effect = lower value 0.987 | locus YCL029C, strain bik1, stronger effect = lower value 1.01 | locus YDL005C, strain med2, stronger effect = lower value 1 | locus YDL035C, strain GPR1, stronger effect = lower value 0.931 | locus YDL040C, strain nat1, stronger effect = lower value 0.988 | locus YDL074C, strain BRE1, stronger effect = lower value 0.822 | locus YDL101C, strain DUN1, stronger effect = lower value 0.911 | locus YDL185W, strain tfp1, stronger effect = lower value 0.995 | locus YDL192W, strain arf1, stronger effect = lower value 0.986 | locus YDR001C, strain nth1, stronger effect = lower value 0.954 | locus YDR101C, strain arx1, stronger effect = lower value 0.992 | locus YDR159W, strain sac3, stronger effect = lower value 0.891 | locus YDR162C, strain NBP2, stronger effect = lower value 0.948 | locus YDR195W, strain ref2 1.02 | locus YDR318W, strain mcm21, stronger effect = lower value 0.986 | locus YDR388W, stronger effect = lower value 1.01 | locus YDR392W, strain spt3, stronger effect = lower value 0.838 | locus YDR502C, strain sam2, stronger effect = lower value 0.981 | locus YEL061C, strain CIN8, stronger effect = lower value 0.966 | locus YER110C, stronger effect = lower value 1.03 | locus YER155C, strain BEM2, stronger effect = lower value 1.01 | locus YER167W, strain BCK2, stronger effect = lower value 1.02 | locus YGL078C, strain dbp3, stronger effect = lower value 1.01 | locus YGL086W, strain mad1, stronger effect = lower value 0.933 | locus YGL167C, strain pmr1, stronger effect = lower value 0.949 | locus YGL227W, strain vid30, stronger effect = lower value 1.01 | locus YGL240W, strain doc1, stronger effect = lower value 0.961 | locus YGL248W, strain PDE1, stronger effect = lower value 0.915 | locus YGR135W, strain pre9, stronger effect = lower value 0.984 | locus YGR252W, strain gcn5, stronger effect = lower value 1.03 | locus YHR030C, strain SLT2, stronger effect = lower value 0.971 | locus YHR079C, strain IRE1 (second series), stronger effect = lower value 1.02 | locus YHR094C, strain hxt1, stronger effect = lower value 1.02 | locus YHR200W, strain rpn10, stronger effect = lower value 0.997 | locus YIL066C, strain RNR3, stronger effect = lower value 0.974 | locus YIL073C, strain SPO22, stronger effect = lower value 0.925 | locus YIL125W, strain kgd1, stronger effect = lower value 0.981 | locus YIR030C, strain dcg1, stronger effect = lower value 1.01 | locus YJL095W, strain BCK1, stronger effect = lower value 0.822 | locus YJL115W, strain asf1, stronger effect = lower value 0.968 | locus YJL134W, strain LCB3, stronger effect = lower value 0.986 | locus YJL154C, strain vps35, stronger effect = lower value 0.957 | locus YJL168C, strain set2, stronger effect = lower value 1.03 | locus YJR043C, strain POL32, stronger effect = lower value 0.896
